Screens: PubChem, several laboratories
Efflux pump inh: antifungal efflux pump inhibition, Nile Red retention | AID 485275 | hit rate 0.44% among 330,000 | inhibition, % at 10 µM | S. cerevisiae Candida pump triplex;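 active means plate passing quality check with inhibition over a set limit, or well fluorescence over plate mean plus 4 SD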;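 further: Nile Red retained in pooled yeast measured as flow cytometry median fluorescence; higher means more Nile Red kept so more efflux inhibition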
SUMO Mot1 rescue: inhibitors of SUMOylation pathway: yeast Mot1-301 growth rescue. S. cerevisiae Mot1-301 growth rescue, ATP luminescence, 38.5C; percent above DMSO median, 100 means doubled. growth rescue, % at 18.8 µM. hit rate 1% among 320,000. AID 2716;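 active means every valid replicate shows activation above 250% relative to neutral control wells; inactive means the rest, any valid replicate at or below 250%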
AHR activator: human AHR activation; P35869; hit rate 2.5% among 320,000; AHR-responsive luciferase reporter cells, luminescence; AID 2796; activation, % at 5 µM; in the data active means activation above about 47%
A1 inh: inhibitors of the anti-apoptotic protein A1, read as caspase activation; MEF A1-2A-BIM cells, Caspase-Glo 3/7 luminescence, 3 h; percent of clofoctol response, vehicle zero; caspase activation, % (test concentration not listed); hit rate 0.066% among 330,000;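 active means over half of replicate activation scores above 10%, or exactly half above 10 with the replicate mean above 10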
VLA-4 inh: inhibition in a human VLA-4 binding assay. hit rate 0.2% among 330,000. VLA-4 expressing cells, ligand binding flow cytometry. inhibition, % (about 7 µM as worked out from the volumes in the protocol). AID 2557; in the data active means inhibition above about 50%
ALR inh: inhibitors of human sulfhydryl oxidase ALR; P55789; purified ALR, DTT oxidation, H2O2 HRP-luminol luminescence; inhibition, % (test concentration not listed); hit rate 3.8% among 290,000; AID 485317;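 active means mean replicate inhibition above about 79%, with every replicate also reaching it, limit read from the data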
Target sequence (P55789 whole entry, looked up): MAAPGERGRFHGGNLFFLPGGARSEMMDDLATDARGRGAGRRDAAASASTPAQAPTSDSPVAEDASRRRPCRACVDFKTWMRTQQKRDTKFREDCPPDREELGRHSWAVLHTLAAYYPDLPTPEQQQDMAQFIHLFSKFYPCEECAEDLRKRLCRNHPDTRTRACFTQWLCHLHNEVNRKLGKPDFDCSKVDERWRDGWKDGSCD
Cmpd fluor yeast: flagged as fluorescent in efflux inhibitor counter-screen; S. cerevisiae AD/pABC3, compound fluorescence, flow cytometry; shares compounds with Efflux pump inh; fluorescence ratio to DMSO, % at 10 µM; hit rate 4% among 1,700;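 active means fluorescence ratio to DMSO above its plate's cutoff, the plate mean ratio plus 5 SD, cut at about 210% in these data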;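 further: unstained yeast with no Nile Red so the signal is compound autofluorescence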
CaMdr1 efflux inh: blocks the Candida albicans Mdr1 efflux pump in yeast | shares compounds with Efflux pump inh | S. cerevisiae AD/CaMDR1, Nile Red efflux, flow cytometry | inhibition, % at 10 µM | hit rate 1% among 1,700; in the data active means inhibition above about 26%;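 further: higher means more Nile Red retained so more efflux inhibition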
CaCdr2 efflux inh: Candida Cdr2 efflux pump inhibition. shares compounds with Efflux pump inh. S. cerevisiae AD/CaCDR2, Nile Red retention, flow cytometry. Nile Red retention ratio vs DMSO, % at 10 µM. hit rate 4% among 1,700. AID 588520; in the data active means Nile Red retention ratio vs DMSO above about 190%;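 further: higher ratio means more blocking of Cdr2 efflux of the dye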
Cdr1 pump inh: inhibitors of Candida albicans Cdr1 efflux pump. hit rate 1% among 1,700. inhibition, % at 10 µM. shares compounds with Efflux pump inh. S. cerevisiae AD/CaCDR1, Nile Red efflux, flow cytometry;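 active means inhibition above the screen-wide mean plus twice its standard deviation, cut at about 32% in these data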
Large screens that a line does not name were inactive (follow-up assays come after a bar, where shown). Sampled rows, rich in hits. Any-hit rate of the full collection: about 7.2%.

Cn1c(-c2ccc(Cl)cc2)cnc1NCc1cc2c(cc1[N+](=O)[O-])OCO2	none
Cc1ccccc1OCC(=O)Nc1nnc(-c2ccncc2)s1	ALR inh 87 | Cmpd fluor yeast inactive | CaMdr1 efflux inh inactive | CaCdr2 efflux inh inactive | Cdr1 pump inh inactive
Cc1c(F)cccc1NS(=O)(=O)c1ccc2c(c1)NC(=O)CO2	none
O=c1cc(-c2ccccc2)[nH]n1-c1nc2ccccc2s1	none
CCOC(=O)c1c(C)[nH]c(C)c1S(=O)(=O)NCc1ccccc1C	Efflux pump inh 0.4 | Cmpd fluor yeast inactive | CaMdr1 efflux inh inactive | CaCdr2 efflux inh inactive | Cdr1 pump inh inactive
O=C(O)CCCn1cc(NC(=O)c2sc3ccccc3c2Cl)cn1	none (no result: SUMO Mot1 rescue, A1 inh)
COCCn1c(=S)[nH]c2sc3c(c2c1=O)CCCC3	Efflux pump inh 1.1 | Cmpd fluor yeast inactive | CaMdr1 efflux inh inactive | CaCdr2 efflux inh inactive | Cdr1 pump inh inactive
CCOC(=O)NNC1CC(=O)N(c2ccc(OC)cc2)C1=O (centres undefined)	none
Cc1cccc(NC(=O)c2nc[nH]c2C(=O)N[C@@H](Cc2ccccc2)C(=O)OCc2ccccc2)c1	none
N#C/C(=C/c1ccco1)c1nc2ccccc2s1	none | Cmpd fluor yeast inactive | CaMdr1 efflux inh inactive | CaCdr2 efflux inh inactive | Cdr1 pump inh inactive
CCn1c2ccccc2c2cc(NC(=O)c3coc(=O)c(Br)c3)ccc21	none
O=C1c2cc(Cl)ccc2OC2(CCNCC2)C12CC(c1ccc(Cl)cc1)=NO2 (centres undefined)	none (no result: Efflux pump inh, VLA-4 inh) | Cmpd fluor yeast inactive | CaMdr1 efflux inh inactive | CaCdr2 efflux inh inactive | Cdr1 pump inh inactive
CC(C)Cn1c(SCC(=O)Nc2cccnc2Cl)nnc1-c1ccco1	none
C=CCc1ccc(OCCCCOc2ccc(C(=O)O)cc2)c(OC)c1	none
CN(C)S(=O)(=O)Nc1ccc(NS(=O)(=O)N(C)C)c(S(=O)(=O)c2ccccc2)c1	Efflux pump inh 0.7 | Cmpd fluor yeast inactive | CaMdr1 efflux inh inactive | CaCdr2 efflux inh inactive | Cdr1 pump inh inactive
COc1ccc(CC(=O)Nc2nnc(C(C)(C)C)s2)cc1OC	none
Cc1cc(NC(=O)CSc2nc3c(C)cccc3cc2C#N)no1	none (no result: ALR inh)
CN1CCCN(CC(O)COCc2cccs2)CC1 (centres undefined)	none (no result: SUMO Mot1 rescue)
CCc1ccc(NC(=O)COC(=O)/C=C/c2ccco2)cc1	none
O=C(COC(=O)c1ccc2c(c1)OCCO2)Nc1cccc(S(=O)(=O)N2CCOCC2)c1	Efflux pump inh 0.5 | Cmpd fluor yeast inactive | CaMdr1 efflux inh inactive | CaCdr2 efflux inh inactive | Cdr1 pump inh inactive
Cc1nc2ccccc2n2c(O)c(CC(=O)O)cc12	Efflux pump inh 0.5 | Cmpd fluor yeast inactive | CaMdr1 efflux inh inactive | CaCdr2 efflux inh inactive | Cdr1 pump inh inactive
Cc1c(-n2cccc2C=O)cccc1[N+](=O)[O-]	none
